Compound activity (PubChem)
An excerpt weighted towards active compounds, which were near 7.5% of everything screened.
Giardia FBPA inh: Giardia lamblia aldolase inhibition; purified Giardia FBPA; Potency, µM (top dose mostly 59.6 µM), without a hit: at the top dose activity, negative = inhibition, usual class: inhibitors; 290,000 compounds, 0.71% hits; AID 2451; note: potency is the fitted concentration of half-maximal effect; nearly all actives have a fitted effect of over 55% in size
Target sequence (A8B2U2 whole entry, looked up): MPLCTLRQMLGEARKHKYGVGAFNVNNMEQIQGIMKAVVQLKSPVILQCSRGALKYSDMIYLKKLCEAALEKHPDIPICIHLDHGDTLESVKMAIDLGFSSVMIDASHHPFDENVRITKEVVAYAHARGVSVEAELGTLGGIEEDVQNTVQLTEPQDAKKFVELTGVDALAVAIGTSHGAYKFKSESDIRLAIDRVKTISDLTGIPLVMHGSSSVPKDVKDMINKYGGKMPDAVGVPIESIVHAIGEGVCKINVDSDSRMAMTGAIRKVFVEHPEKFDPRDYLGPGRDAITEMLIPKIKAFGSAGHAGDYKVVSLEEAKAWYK
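40 nM FBPA preincubated 10 min at RT with compound (up to 57.5 uM final), then substrate plus GAPDH/TPI/NAD/arsenate coupling and diaphorase/resazurin added. Fluorescence read after 20 min at RT, 525/598 nm.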
Vaccinia Venus: inhibitors of vaccinia virus (Venus reporter); AID 720580; Potency, µM (top dose mostly 36.5 µM), inactives show at the top dose activity change, negative = inhibition, hits mostly inhibitors; 330,000 compounds, 0.46% hits; Vaccinia virus Venus reporter expression, fluorescence; calls by dose curve; tested in A549 cells; note: potency is the fitted concentration of half-maximal effect; nearly all actives have a fitted effect of over 30% in size
HCMV inh: blocks human cytomegalovirus replication. HFF cells, HCMV-luciferase reporter, 72 h; active compounds read low. activity change, negative = inhibition, % at 57.5 µM. 410,000 compounds, 4.5% hits. AID 1259415; in the data active = activity change below about -60%; inconclusive = no clear call, values can overlap the other calls; inactive = above about -39%
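HFF cells seeded 16 h at 37C, treated with compounds, infected with luciferase-reporter HCMV at MOI 1 PFU/cell; luciferase read at 72 h post infection, normalized to buffer-only and Salinomycin controls.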
FMDV antiviral: blocks foot and mouth disease virus; Potency, µM (series often up to 57.9 µM), for the others: at the top dose activity change, negative = inhibition, actives largely listed as inhibitors; FMDV antiviral cell-based qHTS; 410,000 compounds, 1.2% hits; calls by dose curve; tested in HEK293T cells; note: read-out not given here; potency is the fitted concentration of half-maximal effect; nearly all actives have a fitted effect of over 45% in size
HCV inh: blocks hepatitis C virus | 340,000 compounds, 3.4% hits | AID 651820 | Huh7.5.1 HCVcc-Cre infection, luciferase reporter, 44 h | Potency, µM (top dose mostly 41.8 µM), inactives show at the top dose activity change, negative = inhibition, usual class: inhibitors; note: potency is the fitted concentration of half-maximal effect
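Luciferase read-out (15 sec integration) after a 15 min room-temperature substrate step quantifies HCVcc-Cre infection. Cells, 1,000 per well, had compound added 4 h post-plating, then virus at ~0.5 moi, and were cultured 44 h.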
VACV mCherry inh: vaccinia inhibition (mCherry reporter). Vaccinia virus mCherry reporter infection, fluorescence. Potency, µM (doses to about 36.5 µM), inactives show at the top dose activity change, negative = inhibition, most hits filed as inhibitors. AID 720579. 310,000 compounds, 0.63% hits; calls by dose curve; tested in A549 cells; note: potency is the fitted concentration of half-maximal effect; nearly all actives have a fitted effect of over 35% in size
Starred values were filed as active, the others as inactive; i = inactive; ? = inconclusive; . = not tested or not shown; ! = not confirmed by another sample; [ ] = remark or other dose. Unless noted, calls come from the whole dose curve; as a rule, active = well fitted curve in the direction sought with a large enough effect; inconclusive = small, poorly fitted or top-dose-only effect, or another doubt; inactive = no such curve, though single readings can be large; an effect the other way counts as inactive or inconclusive. % is set by controls: 0 for no effect and ±100 for the full control effect.

SMILES | Giardia FBPA inh | Vaccinia Venus | HCMV inh | FMDV antiviral | HCV inh | VACV mCherry inh
CCOCCCNC(=O)c1ccc(NC(=O)N2CCCCc3ccccc32)cc1 | . | -1% | -4 | -10% | . | -11%
CN1/C(=C\C=C(C#N)C#N)C(C)(C)c2ccccc21 | 6% | . | -3 | -20% | 5% | .
O=C(Cn1nnc(-c2ccc(F)cc2)n1)N1CCCCC1 | 5% | -14% | -38 | 7% | 10% | i
Cc1ccccc1Nc1ccc2nonc2c1[N+](=O)[O-] | 2% | . | -32 | 0% | -1% | .
Cc1oc(-c2ccccc2Cl)nc1CSc1nc2c(c(=O)[nH]1)CCC2 | -11% | -18% | -15 | 22µM* | 1%[8.37 µM] | -7%
COc1cc2c(-c3ccc(O)cc3)nc3c(c(C)nn3-c3ccccc3)c2cc1OC | -8% | -27% | -72* | 0% | 11µM* | -8%
CC(NC(=O)c1ccco1)c1nnc2n1CCN(Cc1ccc(N(C)C)cc1)CC2 (centres undefined) | . | -6% | . | -4% | . | -12%
Cc1cc(C)nc(SCC(=O)Nc2ccc(Br)cn2)n1 | 1% | -7% | -9 | -18% | ? | .
O=[N+]([O-])c1cccnc1N1CCC(c2cc(-c3ccc(Cl)cc3Cl)n[nH]2)CC1 | -5% | ? | -17 | 0% | 22µM* | ?
Cc1cc[n+](-c2[nH]c(=O)sc2/C=N/NC([S-])=Nc2ccccc2)cc1 | 14% | -8% | -61* | -11% | ? | -7%
COC(=O)c1ccc(OC(=O)c2ccccc2F)cc1 | 3% | . | ? | . | -3% | .
Cc1ccc(NC(=O)C2CCCN(S(=O)(=O)c3ccc4c(c3)oc(=O)n4C)C2)cc1Cl (centres undefined) | . | -10% | 14 | ? | . | -14%
Cn1cnc([N+](=O)[O-])c1Sc1nc(N)nc2c1ncn2C1OC(CO)C(O)C1O (centres undefined) | . | ? | -76* | ? | -25% | ?
Fc1ccc(C2C3=C(Nc4ncnn42)c2ccccc2OC3c2ccncc2)cc1 (centres undefined) | -14% | -8% | -13 | -22% | ? | -12%
Cc1ccccc1NC(=O)c1ccccc1NC(=O)Cc1cccc2ccccc12 | 7% | . | -2 | -2% | 17% | .
O=c1cc(-c2ccccc2O)oc2cc(O)ccc12 | -1% | 0% | . | 28% | . | -2%
COc1ccc(CC(N)c2csc(NC(=O)c3ccccc3OC)n2)cc1 (centres undefined) | . | -3% | -81* | -11% | . | 10%
CCC1=Nc2cc(C(=O)NC3CCCC3)ccc2Sc2ccc(Cl)cc21 | . | ? | -71* | -23% | . | ?
Cc1cc(-c2ccc(C)c(S(=O)(=O)Nc3cccc(C#N)c3)c2)on1 | . | -19% | ? | 25% | . | i
Cc1nc(C(F)(F)F)ccc1C(=O)N1CCC1(C)C(=O)NS(=O)(=O)c1c(C)noc1C (centres undefined) | . | 12% | -9 | -13% | . | 52%
CCCCOc1ccc(C2c3c(oc4ccccc4c3=O)C(=O)N2c2nc(C)c(C(=O)OCC)s2)cc1OC (centres undefined) | . | -1% | 14 | -20% | . | -9%
COc1cc(/C=C/C(=O)c2ccc(Cl)s2)cc(OC)c1O | -11% | . | . | 13µM* | 13µM* | .
OC(COCc1ccc(Cl)cc1)CN1CCN(CC(O)COCc2ccc(Cl)cc2)CC1 (centres undefined) | 5% | . | ? | ? | 11µM* | .
COC(=O)C1=C(c2ccccc2OCc2ccccc2)C[C@@H]2CC[C@H]1N2C(=O)NCc1ccc(Cl)cc1 | . | ? | -13 | 0% | 11µM* | i
Cc1sc(NC(=O)C2CSC3(C)CCC(=O)N23)nc1-c1ccc(F)cc1 (centres undefined) | 3% | -29% | -4 | -13% | 14µM* | -27%
SMILES | Giardia FBPA inh | Vaccinia Venus | HCMV inh | FMDV antiviral | HCV inh | VACV mCherry inh
Cc1cc(C)cc(-n2ccnc2SCC(=O)Nc2ccccc2F)c1 | . | -3% | ? | ? | . | -16%
Cc1nc2ccccc2c(=O)n1/N=C/c1ccc(O)c(O)c1O | 7.1µM* | -1% | 22 | -10% | -11% | -1%
COc1ccc(C(=O)Nc2ccnn2C2CCN(Cc3ccc4nonc4c3)CC2)cc1 | . | . | -94* | -24% | -29% | .
C[C@H](NC(=O)[C@@H]1C[C@H]1[C@@H](NC(=O)OCc1ccccc1)c1ccccc1)c1ccccc1 | 9% | . | . | . | . | .
CCCN1CNc2c(c(=O)[nH]c(=S)n2CCc2cc(C)cc(C)c2)C1 | . | -23% | . | . | . | i
COc1ccccc1NC(c1cccnc1)c1ccc2cccnc2c1O (centres undefined) | ? | -10% | -2 | -30% | ? | -29%
Cc1ccc(S(=O)(=O)N2CCN(c3nc(-c4cncn4C)nc4ccccc34)CC2)cc1 | . | -28% | . | . | . | -8%
CCN1CCN(Cc2ccc(NC(=O)c3ccc(C)c(NC(=O)N4CCNC4=O)c3)cc2C(F)(F)F)CC1 | -19% | ? | -94*! | -21% | ? | ?
Cc1cc(C)c2nc(NNC(=O)c3ccc(S(=O)(=O)N4CCCC(C)C4)cc3)sc2c1 (centres undefined) | ? | ? | -98* | ? | 7.9µM* | 4µM*
COc1ccc(NC(=O)c2cccc(N3C(=O)c4ccc(C(=O)Nc5ccc(OC)c(O)c5)cc4C3=O)c2)cc1O | . | -12% | . | -28% | -5% | -21%
CN(C)c1ccc(-c2cncnc2NCCc2cnc[nH]2)cc1 | -11% | . | . | -20% | . | .
COC(=O)c1cc2c(s1)-c1cc(F)ccc1OC2 | 5% | -13% | -66* | 31% | 13% | -3%
COc1ccc(/C=N/NC(=O)c2ccc3c(c2)OCCO3)cc1[N+](=O)[O-] | 5% | -10% | -22 | -5% | -8% | -14%
CCC1CN(CCNC(=O)c2scc3c2OCCO3)Cc2cc(OC)ccc2O1 (centres undefined) | . | -1% | . | 27% | . | -11%
Nc1ccn(C2OC(CO)C(O)C2F)c(=O)n1 (centres undefined) | . | ? | -82* | -20% | . | ?
COc1ccc2c(c1)CCc1cnc(-n3ncc(C(=O)NCCCc4ccncc4)c3C)nc1-2 | . | -23% | . | ? | . | ?
CC[C@H]1Nc2ccc(OC)cc2[C@@H](NS(C)(=O)=O)[C@@H]1C | . | . | 1 | . | . | .
CCOC(=O)c1ccc(N(C(=O)c2ccccc2)c2ccccc2)cc1 | . | -21% | . | . | . | i
COCCn1c(=S)[nH]c2cc(C(=O)N3CCN(Cc4ccc5c(c4)OCO5)CC3)ccc2c1=O | 8% | . | -99* | 14µM* | 14µM* | .
COc1nc(N)nc2nc[nH]c12 | -30% | -13% | 20 | 0% | -7% | i
COc1ccc(-c2cc(C(=O)Nc3cnn(Cc4ccc(F)cc4)c3)no2)cc1OC | . | -2% | -7 | -13% | . | 2%
Cc1nc2sccn2c1CN1CCOc2ccc(CN3CCN(c4ccc(F)cc4)CC3)cc2C1 | . | -22% | . | 8.9µM* | . | -21%
Nc1nc(-c2ccccc2)c(C(=O)Nc2ccccc2)s1 | 4% | -7% | -61* | -6% | -6% | i
Cc1cc(Nc2cnc3ccccc3n2)n(-c2ccccc2)n1 | 0% | -21% | 38 | ? | 4% | ?
